Results taken from PubChem BioAssay (NCI).
Compounds without any hit were thinned out: in the full panel of roughly 79,000, 15% have a hit. Active and inactive are the calls of the source. Rule as the data show it: active = growth inhibition above about 70%; inactive = the rest.

Legend:
[1] = NCI Yeast Anticancer Drug Screen. Data for the rad52 strain (AID 147);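 also: 0% = growth of vehicle-treated control cultures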; conditions: S. cerevisiae rad52 mutant growth inhibition, stronger effect = higher value
Procedure, shortened: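 The repair-mutant yeast strain was incubated with compounds, then growth was read and inhibition derived relative to vehicle.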

[2] = NCI Yeast Anticancer Drug Screen. Data for the wt1 strain (AID 149);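 also: 0% = growth of vehicle-treated wt1 cultures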; conditions: S. cerevisiae wt1 strain (SPY 50644) growth inhibition, stronger effect = higher value
Procedure, shortened: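 wt1 strain grown with compound or vehicle; inhibition taken from the growth difference.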

[3] = NCI Yeast Anticancer Drug Screen. Data for the rad50EPP+ strain (AID 151);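 also: 0% = growth of vehicle-treated control cultures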; conditions: S. cerevisiae rad50 mutant strain, stronger effect = higher value
Procedure, shortened: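 Vehicle-normalised growth inhibition; rad50EPP+ yeast strain, altered in DNA damage repair, compound-treated.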

[4] = NCI Yeast Anticancer Drug Screen. Data for the mgt1 strain (AID 153); conditions: S. cerevisiae mgt1 mutant growth inhibition, stronger effect = higher value
Procedure, shortened: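 Vehicle-normalized growth inhibition is determined in mgt1 yeast, a strain selected for a defined alteration in DNA repair or cell cycle control.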

[5] = NCI Yeast Anticancer Drug Screen. Data for the rad50 strain (AID 155);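 also: 0% = growth of vehicle-only cultures of the same strain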; conditions: S. cerevisiae rad50 strain growth inhibition, stronger effect = higher value
Procedure, shortened: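 DNA repair mutant yeast, compound exposure, growth read-out; inhibition is taken relative to vehicle.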

[6] = NCI Yeast Anticancer Drug Screen. Data for the mec2-1 strain (AID 157); conditions: S. cerevisiae mec2-1 strain, stronger effect = higher value
Procedure, shortened: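 Mutant yeast (mec2-1) grown with compound; growth inhibition relative to vehicle control reported.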

[7] = NCI Yeast Anticancer Drug Screen. Data for the rad14 strain (AID 159);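 also: 0% = growth of vehicle-treated control cultures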; conditions: S. cerevisiae rad14 strain growth inhibition, stronger effect = higher value
Procedure, shortened: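 DNA repair-defective yeast, compound-exposed; % growth inhibition derived by comparison with vehicle-treated controls.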

[8] = NCI Yeast Anticancer Drug Screen. Data for the sgs1 mgt1 strain (AID 161);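 also: 0% = growth of cultures given vehicle only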; conditions: S. cerevisiae sgs1 mgt1 strain, stronger effect = higher value
Procedure, shortened: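 Growth of a repair-deficient yeast mutant was monitored after compound treatment and expressed as inhibition relative to vehicle-treated cultures.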

[9] = NCI Yeast Anticancer Drug Screen. Data for the CLN2oe strain (AID 163);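 also: 0% = growth of vehicle-only control cultures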; conditions: S. cerevisiae CLN2oe strain, stronger effect = higher value
Procedure, shortened: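 Compounds are applied to yeast harbouring a defined cell-cycle control change; reduced growth compared with vehicle-treated controls gives the value.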

[10] = NCI Yeast Anticancer Drug Screen. Data for the cln2 rad14 strain (AID 165);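 also: 0% = growth equal to vehicle treated cultures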; conditions: S. cerevisiae cln2 rad14 strain, stronger effect = higher value
Procedure, shortened: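 Readout is yeast growth inhibition versus vehicle-treated controls, using a strain with cln2 and rad14 alterations exposed to compound.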

[11] = NCI Yeast Anticancer Drug Screen. Data for the bub3 strain (AID 167); conditions: S. cerevisiae bub3 mutant strain, stronger effect = higher value
Procedure, shortened: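 In this screen, a yeast mutant lacking normal mitotic checkpoint function is challenged with compound. Relative growth versus vehicle gives the inhibition value.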

[12] = NCI Yeast Anticancer Drug Screen. Data for the wt2 strain (AID 169);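 also: 0% = growth of vehicle-treated yeast cultures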; conditions: S. cerevisiae wt2 strain growth inhibition, stronger effect = higher value
Procedure, shortened: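 Against vehicle-treated controls, the growth of yeast exposed to each compound was compared, and the inhibition was recorded.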

[13] = NCI Yeast Anticancer Drug Screen. Data for the mlh1 strain (AID 171);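 also: 0% = growth of vehicle-treated control cultures of the same strain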; conditions: S. cerevisiae mlh1 strain growth inhibition, stronger effect = higher value
Procedure, shortened: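 Measured: yeast growth. Reference: vehicle-treated controls. Organism: strain with a defined alteration affecting DNA damage repair or cell cycle control, treated with compound.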

[14] = NCI Yeast Anticancer Drug Screen. Data for the mlh1 rad18 strain (AID 175); conditions: S. cerevisiae mlh1 rad18 strain growth inhibition, stronger effect = higher value
Procedure, shortened: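 Genetically defined yeast (DNA repair-deficient) exposed to compounds; growth inhibition determined relative to vehicle.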

[15] = NCI Yeast Anticancer Drug Screen. Data for the rad18 strain (AID 177); conditions: S. cerevisiae rad18 mutant growth inhibition, stronger effect = higher value
Procedure, shortened: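 Vehicle-treated cultures served as the baseline for scoring compound-induced growth inhibition in DNA-repair-mutant yeast.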

[16] = NCI Yeast Anticancer Drug Screen. Data for the sgs1 strain (AID 173);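 also: 0% = growth of vehicle-only control cultures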; conditions: S. cerevisiae sgs1 mutant, stronger effect = higher value
Procedure, shortened: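 Each compound was added to cultures of the altered yeast strain. Growth was recorded, and inhibition was derived by comparison with vehicle controls.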

[17] = at 5.0 µM (retest, dose inferred, filed as 0.5)
[18] = at 50.0 µM (retest, dose inferred, filed as 5.0)

Measured: growth inhibition

Cc1ccc([N+](=O)[O-])c2c(NCCC[N+](C)(C)[O-])c3ccccc3nc12
active: [1]; at 100.0 µM 85% | [5]; at 100.0 µM 81% | [6]; at 100.0 µM 82% | [7]; at 33.0 µM 91% | [7]; at 100.0 µM 96% | [10]; [18] 91% | [10]; at 50.0 µM 77.8% | [14]; [18] 82% | [15]; at 3.7 µM 76% | [15]; at 11.0 µM 90% | [15]; at 33.0 µM 94% | [15]; at 100.0 µM 94%
inactive: [1]; at 1.2 µM -8% | [1]; at 3.7 µM -4% | [1]; at 11.0 µM 8% | [1]; at 33.0 µM 47% | [2]; at 1.2 µM -5% | [2]; at 3.7 µM 0% | [2]; at 11.0 µM 2% | [2]; at 33.0 µM 2% | [2]; at 100.0 µM 2% | [3]; at 1.2 µM -9% | [3]; at 3.7 µM -10% | [3]; at 11.0 µM -6% | [3]; at 33.0 µM 8% | [3]; at 100.0 µM 54% | [4]; at 1.2 µM -2% | [4]; at 3.7 µM 0% | [4]; at 11.0 µM -6% | [4]; at 33.0 µM 5% | [4]; at 100.0 µM 1% | [5]; at 1.2 µM 4% | [5]; at 3.7 µM 7% | [5]; [17] -16% | [5]; at 11.0 µM 3% | [5]; at 33.0 µM 38% | [5]; [18] 44% | [5]; at 50.0 µM 61.2% | [6]; at 1.2 µM -15% | [6]; at 3.7 µM -10% | [6]; [17] 11% | [6]; at 11.0 µM -14% | [6]; at 33.0 µM -1% | [6]; [18] 64% | [6]; at 50.0 µM 1.6% | [7]; at 1.2 µM 11% | [7]; at 3.7 µM 15% | [7]; at 11.0 µM 43% | [8]; [17] 6% | [8]; [18] 62% | [8]; at 50.0 µM 56.8% | [9]; at 1.2 µM -16% | [9]; at 3.7 µM -9% | [9]; at 11.0 µM -17% | [9]; at 33.0 µM -21% | [9]; at 100.0 µM 10% | [10]; [17] 18% | [11]; at 1.2 µM -11% | [11]; at 3.7 µM -4% | [11]; [17] -22% | [11]; at 11.0 µM -20% | [11]; at 33.0 µM -13% | [11]; [18] 3% | [11]; at 50.0 µM -36% | [11]; at 100.0 µM -17% | [12]; at 1.2 µM 0% | [12]; at 3.7 µM -4% | [12]; at 11.0 µM 4% | [12]; at 33.0 µM 8% | [12]; at 100.0 µM 10% | [13]; at 1.2 µM 26% | [13]; at 3.7 µM 11% | [13]; at 11.0 µM 10% | [13]; at 33.0 µM -12% | [13]; at 100.0 µM 27% | [14]; [17] 31% | [14]; at 50.0 µM 45.1% | [15]; at 1.2 µM 22%

CCCCCCCSCC1C(=O)C23C(O)C1CCC2C12COC3(O)C(O)C1C(C)(C)CCC2O (stereo not drawn)
inactive: [1]; at 1.2 µM 13% | [1]; at 3.7 µM 14% | [2]; at 1.2 µM 16% | [2]; at 3.7 µM 5% | [3]; at 1.2 µM 26% | [3]; at 3.7 µM 27% | [3]; at 11.0 µM 32% | [3]; at 33.0 µM 28% | [3]; at 100.0 µM 6% | [4]; at 1.2 µM 20% | [4]; at 3.7 µM 20% | [5]; at 1.2 µM 13% | [5]; at 3.7 µM 16% | [5]; [17] -12% | [5]; at 11.0 µM 66% | [6]; at 1.2 µM 23% | [6]; at 3.7 µM 15% | [6]; [17] 2% | [6]; at 11.0 µM 67% | [7]; at 1.2 µM -9% | [7]; at 3.7 µM 5% | [8]; [17] 28% | [9]; at 1.2 µM 19% | [9]; at 3.7 µM 6% | [10]; [17] 54% | [11]; at 1.2 µM 4% | [11]; at 3.7 µM 9% | [11]; [17] 65% | [12]; at 1.2 µM 14% | [12]; at 3.7 µM 0% | [12]; at 11.0 µM 67% | [13]; at 1.2 µM -1% | [13]; at 3.7 µM 23% | [16]; at 1.2 µM 26% | [16]; at 3.7 µM 19% | [15]; at 1.2 µM -1% | [15]; at 3.7 µM 2%
active: [1]; at 11.0 µM 71% | [1]; at 33.0 µM 94% | [1]; at 100.0 µM 85% | [2]; at 11.0 µM 82% | [2]; at 33.0 µM 95% | [2]; at 100.0 µM 90% | [4]; at 11.0 µM 88% | [4]; at 33.0 µM 96% | [4]; at 100.0 µM 89% | [5]; at 33.0 µM 93% | [5]; [18] 74% | [5]; at 50.0 µM 87.5% | [5]; at 100.0 µM 81% | [6]; at 33.0 µM 94% | [6]; [18] 97% | [6]; at 50.0 µM 88.2% | [6]; at 100.0 µM 87% | [7]; at 11.0 µM 84% | [7]; at 33.0 µM 95% | [7]; at 100.0 µM 91% | [8]; [18] 95% | [8]; at 50.0 µM 87.8% | [9]; at 11.0 µM 89% | [9]; at 33.0 µM 97% | [9]; at 100.0 µM 91% | [10]; [18] 97% | [10]; at 50.0 µM 85.8% | [11]; at 11.0 µM 78% | [11]; at 33.0 µM 94% | [11]; [18] 97% | [11]; at 50.0 µM 86.2% | [11]; at 100.0 µM 90% | [12]; at 33.0 µM 95% | [12]; at 100.0 µM 93% | [13]; at 11.0 µM 93% | [13]; at 33.0 µM 95% | [13]; at 100.0 µM 91% | [16]; at 11.0 µM 89% | [16]; at 33.0 µM 95% | [16]; at 100.0 µM 84% | [15]; at 11.0 µM 89% | [15]; at 33.0 µM 94% | [15]; at 100.0 µM 87%
